Our source for the PBM binding z-score values is the supplement of paper PMC6555819.

Common to all, as to assay: PBM binding z-score (relative to random genomic background probes); higher = stronger binding; sequences stand for … in GC…GCGATTGACAGCGTAGAATGAAGG
Experiment [1] has as its system FXR:RXRa (NR concentration 270 nM, RXRa partner concentration 90 nM). The method, boiled down:
(§1)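 Custom Agilent 4×180K protein-binding microarrays carried double-stranded probes. Their 34-nt variable regions held direct-repeat seeds, single-nucleotide variants, half-site ablations and random human genomic background sequences. Arrays were incubated 1 h with ligand-free nuclear receptor dimers in PBS pH 7.4, 2% milk, 0.02% Triton X-100, 1 mM DTT, 0.2 mg/mL BSA and 0.4 mg/ml salmon testes DNA. Antibodies against each partner (one per run) detected binding, and scanned fluorescence was regression-normalized. Binding z-scores use random background probes as reference.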

In experiment [2] the test system is LXRa:RXRa (NR concentration 270 nM, RXRa partner concentration 90 nM). The method, boiled down: as §1
In experiment [3] the test system is LXRa homodimer (NR concentration 270 nM). An outline of the steps:
as §1

In experiment [4] the test system is LXRb:RXRa (NR concentration 270 nM, RXRa partner concentration 90 nM). The method, boiled down:
as §1

For experiment [5], the system named is LXRb homodimer (NR concentration 270 nM). An outline of the steps: as §1
The test system of experiment [6] is PPARa:RXRa (NR concentration 270 nM, RXRa partner concentration 90 nM). An outline of the steps:
as §1

Experiment [7] concerns PPARg:RXRa (NR concentration 180 nM, RXRa partner concentration 90 nM). An outline of the steps:
as §1

Experiment [8] concerns PPARg:RXRa 270nM:90nM, anti-RXR (NR concentration 270 nM, RXRa partner concentration 90 nM). An outline of the steps:
as §1

Experiment [9] relates to PPARg:RXRa 30nM:10nM, anti-RXR (NR concentration 30 nM, RXRa partner concentration 10 nM). An outline of the steps:
as §1

The subject of experiment [10] is PPARg:RXRa 90nM:30nM, anti-RXR (NR concentration 90 nM, RXRa partner concentration 30 nM). An outline of the steps:
as §1

The test system of experiment [11] is PPARg:RXRa DBDmut IVT, anti-RXR (DBD mutation: RXRa K156A/R161A, NR concentration 270 nM, RXRa partner concentration 90 nM). An outline of the steps:
as §1

For experiment [12], the system named is PPARg:RXRa IVT, anti-PPARg (NR concentration 270 nM, RXRa partner concentration 90 nM). An outline of the steps: as §1
Experiment [13] concerns PPARg DBDmut IVT, anti-PPARg (DBD mutation: PPARg1 K132A/R137A, NR concentration 270 nM). An outline of the steps: as §1
Experiment [14] relates to PPARg homodimer (NR concentration 180 nM). The method, boiled down:
as §1

Experiment [15] relates to PXR:RXRa (NR concentration 270 nM, RXRa partner concentration 90 nM). The method, boiled down: as §1
The test system of experiment [16] is PXR homodimer (NR concentration 270 nM). The method, boiled down: as §1
Experiment [17] relates to RARa:RXR (NR concentration 270 nM, RXRa partner concentration 90 nM). The method, boiled down: as §1
Experiment [18] concerns RARa homodimer (NR concentration 270 nM). The method, boiled down:
as §1

For experiment [19], the system named is RARb:RXRa (NR concentration 270 nM, RXRa partner concentration 90 nM). An outline of the steps: as §1
Experiment [20] relates to PPARg DBDmut:RXRa IVT, anti-PPARg (DBD mutation: PPARg1 K132A/R137A, NR concentration 270 nM, RXRa partner concentration 90 nM). An outline of the steps:
as §1

For the sequence CGAACTTGGTCACCAGGACAGTGAAGAGGTTGGA, the PBM binding z-score in [1] was 0.102; in experiment [2] it was -0.231; in experiment [3], -0.0617; in experiment [4] it was -0.452; in [5], -0.791; in experiment [6] it was 0.239. Moreover, the PBM binding z-score is 0.758 in [7]; 0.47 in experiment [8]; -0.456 in experiment [9]; -0.143 in [10]; 1.74 in [11]; 2.17 in [12]. The PBM binding z-score in [13] is -0.841; in [14] it was 0.157; in [15] it was -0.0595; in [16], -0.183; in [17], 0.344; in [18], -0.448. In experiment [19], the PBM binding z-score was found to be 1.38.

For the sequence AGTCAAAGTTCACTAGGCAACGTAAGATTCAGCT, the PBM binding z-score in experiment [1] was determined as 5.28; in experiment [2] it was 5.12; in experiment [3] it was 2.72; in experiment [4] it was 2.89; in experiment [5] it was 0.757; in experiment [6] it was 4.5. Also, the PBM binding z-score came to 6.21 in experiment [8]; 3.31 in experiment [9]; 5.38 in experiment [10]; 1.55 in experiment [11]; 3.93 in experiment [12]; 1.31 in [20]. Moreover, the PBM binding z-score came out at 0.663 in [13]; 1.75 in experiment [14]; 3.81 in experiment [15]; 2.09 in experiment [16]; 3.04 in experiment [17]; 0.611 in experiment [18]. For the same sequence, in [19], the PBM binding z-score turned out to be 4.78.

Consider ATATGTAGGTTAGGGGCATTCAGAAAGTAGGGAA, for which the PBM binding z-score in experiment [1] stood at 1.64; in experiment [2] it was 1.47; in experiment [3], 0.824; in experiment [4], 3.01; in experiment [5], 2.52; in experiment [6] it was 3.8. Also, the PBM binding z-score in experiment [7] is 5.77; in experiment [8] it was 5.21; in experiment [9] it was 2.78; in [10], 4.77; in [11] it was 6.62; in experiment [12], 6.65. For the same sequence, the PBM binding z-score in experiment [13] is 1.93; in [14] it was 2.07; in [15], 1.43; in experiment [16], 1.48; in [17], 1.52; in experiment [18] it was 1.74. In addition, the PBM binding z-score in [19] amounted to 1.86.

ATATGTTGGTTAGGGTCATTCAGAAAGTAGGGAA: the PBM binding z-score is 4.81 in experiment [1]; 4 in [2]; 1.67 in experiment [3]; 4.72 in experiment [4]; 2.36 in experiment [5]; 4.86 in experiment [6]. Moreover, the PBM binding z-score in [7] amounted to 3.15; in experiment [8], 3.69; in experiment [9], 1.7; in experiment [10], 2.88; in experiment [11], 1.44; in [12], 2.45. Also, the PBM binding z-score in [13] worked out at 1.7; in [14], 3.53; in [15] it was 4.44; in experiment [16] it was 2.69; in experiment [17], 4.96; in experiment [18], 2.67. Moreover, the PBM binding z-score in experiment [19] came out at 3.2.

AGTCAAAGTTCATCTGGGTAACGTAAGATATGCT: the PBM binding z-score in experiment [1] was determined as 6.32; in [2] it was 6.01; in experiment [3], 5.7; in experiment [4], 4.05; in experiment [5], 1.69; in [6], 4.98. Moreover, the PBM binding z-score in experiment [8] came out at 6.09; in experiment [9], 3.73; in experiment [10], 5.62; in [11], 1.05; in [12], 3.77; in experiment [20] it was 0.881. In addition, the PBM binding z-score was 0.701 in experiment [13]; 2.39 in [14]; 5.16 in experiment [15]; 5.32 in experiment [16]; 3.69 in experiment [17]; 1.4 in [18]. Besides, the PBM binding z-score in experiment [19] came out at 4.81.

As for CGAACTAGGTCAAAGGACAGTGGAAGGCGACGTA, the PBM binding z-score in experiment [1] was 3.72; in experiment [2], 2.62; in experiment [3], -0.0912; in experiment [4] it was 1.47; in experiment [5], -0.761; in experiment [6], 5.49. Further, the PBM binding z-score was 9.71 in [7]; 8.34 in experiment [8]; 8.02 in [9]; 9.05 in [10]; 8.19 in experiment [11]; 8.49 in experiment [12]. Further, the PBM binding z-score in experiment [13] was 1.31; in experiment [14], 1.21; in experiment [15] it was 0.947; in [16], -0.227; in experiment [17] it was 1.74; in experiment [18], 0.262. The PBM binding z-score in experiment [19] came out at 3.93.

In the case of CTAACTAGGTCACAGAGGTCAAAGTCCGTGCGTA, the PBM binding z-score came to 7.38 in experiment [1]; 6.55 in experiment [2]; 7.37 in [3]; 6.19 in experiment [4]; 2.21 in experiment [5]; 6.62 in experiment [6]. In addition, the PBM binding z-score amounted to 8.54 in experiment [8]; 7.16 in [9]; 9.04 in experiment [10]; 8.94 in experiment [11]; 9.17 in experiment [12]; 7.21 in experiment [20]. In addition, the PBM binding z-score in [13] amounted to 5.22; in experiment [14], 4.09; in experiment [15], 6.74; in experiment [16] it was 12.1; in experiment [17] it was 7.31; in experiment [18], 3.9. For the same sequence, the PBM binding z-score in experiment [19] came out at 5.32.
